Results filed as inconclusive are left out. Active and inactive are the calls of the source. The call rests on the fitted dose curve; in most records, active means well fitted cell-killing curve with a large enough effect; inconclusive means small, poorly fitted or top-dose-only effect, or effect the other way; inactive means no such curve, though single readings can be large or run the other way.

A short description of assay [1]: Quantitative High-Throughput drug screen in 47 multiple myeloma cell lines against the NCATS MIPE library collection: MM1S_ATCC cell viability assay (AID 1918980). Further: nearly all actives have a fitted effect of over 45% in size. The method, boiled down: (§1)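 ATP-based luminescence (CellTiter-Glo, 5 min RT incubation) quantified surviving cells following two days' treatment with MIPE 4.0 agents at 37 °C, 5% CO2.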
Assay [2] can be described thus: Quantitative High-Throughput drug screen in 47 multiple myeloma cell lines against the NCATS MIPE library collection: MM1R_ATCC cell viability assay (AID 1918981). Further: nearly all actives have a fitted effect of over 35% in size. Summed up:
as §1

Assay [3] is described as follows: Quantitative High-Throughput drug screen in 47 multiple myeloma cell lines against the NCATS MIPE library collection: KMS28PE_JCRB cell viability assay (AID 1918983). Further: nearly all actives have a fitted effect of over 35% in size. The method, boiled down: as §1
The nature of assay [4]: Quantitative High-Throughput drug screen in 47 multiple myeloma cell lines against the NCATS MIPE library collection: KMS34_JCRB cell viability assay (AID 1918985). Further: nearly all actives have a fitted effect of over 40% in size. Summed up:
as §1

Assay [5] in a line: Quantitative High-Throughput drug screen in 47 multiple myeloma cell lines against the NCATS MIPE library collection: OCIMY7_PLB cell viability assay (AID 1918987). Further: nearly all actives have a fitted effect of over 65% in size. The conditions noted are these: OCI-MY7 myeloma viability, CellTiter-Glo ATP, 48 h; viability (% of DMSO): at 45.8 µM (top of the series). Summed up:
as §1

Assay [6] is described as follows: Quantitative High-Throughput drug screen in 47 multiple myeloma cell lines against the NCATS MIPE library collection: OCIMY5_PLB cell viability assay (AID 1918988). Further: nearly all actives have a fitted effect of over 65% in size. Summed up:
as §1

Assay [7] in a line: Quantitative High-Throughput drug screen in 47 multiple myeloma cell lines against the NCATS MIPE library collection: LP1_DSMZ cell viability assay (AID 1918982). Further: nearly all actives have a fitted effect of over 35% in size. The method, boiled down: as §1
Assay [8] in a line: Quantitative High-Throughput drug screen in 47 multiple myeloma cell lines against the NCATS MIPE library collection: OPM1_PLB cell viability assay (AID 1918989). Further: nearly all actives have a fitted effect of over 40% in size. Summed up:
as §1

The nature of assay [9]: Quantitative High-Throughput drug screen in 47 multiple myeloma cell lines against the NCATS MIPE library collection: L363_DSMZ cell viability assay (AID 1918984). Further: nearly all actives have a fitted effect of over 40% in size. The conditions noted are these: L363 myeloma viability, CellTiter-Glo ATP luminescence, 48 h; viability (% of control): at 45.8 µM (top of the series). Summed up:
as §1
Background: In ATP-based viability assays light output follows the ATP content of the culture.
Potency means the concentration at half of the fitted maximal effect.

`C[C@@H]1[C@H](O)[C@@H](C)C=CC=CC=CC=CC=CC=CC=C[C@H](O[C@@H]2O[C@H](C)[C@H](O)[C@H](N)[C@@H]2O)C[C@@H]2O[C@](O)(C[C@@H](O)C[C@@H](O)[C@H](O)CC[C@@H](O)C[C@@H](O)CC(=O)O[C@H]1C)C[C@H](O)[C@@H]2C(=O)O`: the Potency is 0.833 µM (active) in [1]; 16.6 µM (active) in assay [2]; 11.8 µM (active) in assay [4]; 11.8 µM (active) in [5]; 4.18 µM (active) in assay [6]. Also, the Potency result in assay [3] was “inactive”.
Take `CCCCC[C@H](O)C=C[C@H]1[C@H](O)CC(=O)[C@H]1CC=CCCCC(=O)O`: the Potency was 20.9 µM (active) in assay [1], 0.0148 µM (active) in assay [4] and 18.7 µM (active) in assay [8]. The Potency entry in assay [2], in [7] and in assay [3] was “inactive” in each case.
As to `O=C(c1ccc(F)c(F)c1Nc1ccc(I)cc1F)N1CC(O)([C@H]2CCCCN2)C1`, the Potency is 18.7 µM (active) in assay [1]; 23.5 µM (active) in assay [2]; 18.7 µM (active) in assay [3]; 1.66 µM (active) in assay [9]; 18.7 µM (active) in [6]; 11.8 µM (active) in assay [8]. Besides, the Potency entry in assay [5] was “inactive”.
Turning to `COc1c(C)cnc(Cn2cnc3c(Cl)nc(N)nc32)c1C`, the Potency in assay [1] is 0.332 µM (active); in assay [2] it was 0.235 µM (active); in assay [3] it was 0.235 µM (active); in assay [9], 0.0372 µM (active); in assay [4], 0.105 µM (active); in assay [5], 0.0418 µM (active). Further, the Potency in [6] is 0.0935 µM (active); in assay [8] it was 0.148 µM (active).
With `CCN1CCC(n2cc(CNc3cc(Cl)c4ncc(C#N)c(Nc5ccc(F)c(Cl)c5)c4c3)nn2)CC1`, the Potency in assay [1] is 16.6 µM (active); in assay [2], 8.33 µM (active); in [3], 7.43 µM (active); in [9], 4.69 µM (active); in assay [6], 4.18 µM (active); in assay [8], 18.7 µM (active).
For `COc1nc(C)cnc1NS(=O)(=O)c1cccnc1-c1ccc(-c2nnco2)cc1`, the Potency result in assay [1], in assay [2], in assay [7] and in assay [9] was “inactive” each time.
With `NC1(C(=O)N[C@@H](CCO)c2ccc(Cl)cc2)CCN(c2ncnc3[nH]ccc23)CC1`, the Potency in assay [1] was 0.0833 µM (active); in [2], 0.148 µM (active); in [3], 0.372 µM (active); in [9], 0.235 µM (active); in [4], 8.33 µM (active); in [5], 3.72 µM (active). For the same compound, the Potency in assay [6] was 5.26 µM (active); in assay [8], 1.48 µM (active).
For `CCC[C@H](Nc1nc(-c2ccc(NC(=O)NCC)c(OC)c2)ncc1C)c1cccnc1`, the Potency is 0.0209 µM (active) in assay [1]; 0.0187 µM (active) in assay [2]; 0.0148 µM (active) in assay [3]; 0.0059 µM (active) in [4]; 0.0166 µM (active) in assay [6]; 0.001 µM (active) in assay [8].
For the compound `O=c1[nH]c(=O)n([C@H]2C[C@@H](O)[C@@H](CO)O2)cc1C(F)(F)F`, the Potency was 10.5 µM (active) in assay [1]; 7.43 µM (active) in assay [2]; 16.6 µM (active) in assay [3]; 7.43 µM (active) in assay [5]; 14.8 µM (active) in assay [6]. The Potency entry in assay [8] is “inactive”.
Turning to `CC=C1C2C=C(C)CC1(N)c1ccc(=O)[nH]c1C2` (stereo not given), the Potency entry in [1], in assay [2], in [7], in assay [9], in [5] and in [8] was “inactive” throughout.
As for `Cc1nc2c([nH]1)CCN(C(=O)c1ccc(NC(=O)c3ccccc3-c3ccccc3)cc1)c1ccccc1-2`, the Potency result in assay [1], in assay [2] and in assay [3] was “inactive” in each case.
For the compound `O=C(CC12CC3CC(CC(C3)C1)C2)Nc1cccc2nc(NCCNCCO)ccc12`, the Potency in [1] was 8.33 µM (active); in assay [2], 20.9 µM (active); in assay [3], 16.6 µM (active); in assay [4], 26.4 µM (active); in assay [5], 0.743 µM (active); in [6], 11.8 µM (active). Further, the Potency in assay [8] was 7.43 µM (active).
On to `CCCCOCCOc1nc(-c2ccc(C(=O)O)c(F)c2)sc1C`, for which the Potency in assay [1] was 13.2 µM (active); in assay [6], 14.8 µM (active). Besides, the Potency entry in assay [2], in assay [7] and in assay [9] was “inactive” each time.
Regarding `NCc1c[nH]c(=S)n1[C@H]1CCc2c(F)cc(F)cc2C1`, the Potency is 23.5 µM (active) in assay [1]; 16.6 µM (active) in assay [2]; 14.8 µM (active) in [3]; 20.9 µM (active) in assay [4]; 9.35 µM (active) in assay [6]; 18.7 µM (active) in assay [8].
For `c1cc(OCCN2CCCCC2)cc(-c2n[nH]c3ccc(-c4ncn[nH]4)cc23)c1`, the Potency was 23.5 µM (active) in assay [1]; 26.4 µM (active) in assay [2]; 16.6 µM (active) in assay [3]; 20.9 µM (active) in [4]; 5.26 µM (active) in assay [5].
In the case of `Cc1[nH]c(C=C2C(=O)Nc3ccc(S(=O)(=O)N(C)c4cccc(Cl)c4)cc32)c(C)c1C(=O)N1CCN(C)CC1`, the Potency in assay [1] was 26.4 µM (active); in assay [2], 23.5 µM (active); in [7], 18.7 µM (active); in assay [3], 23.5 µM (active); in assay [4], 20.9 µM (active); in assay [5], 18.7 µM (active). The Potency in assay [8] was 9.35 µM (active).
Regarding `CC1(C)CC(=O)c2c(C(F)(F)F)nn(-c3ccc(C(N)=O)c(NC4CCC(O)CC4)c3)c2C1` (stereo not given), the Potency in assay [1] is 0.148 µM (active); in assay [2], 0.118 µM (active); in assay [3], 0.118 µM (active); in assay [4] it was 0.105 µM (active); in [5], 0.0662 µM (active); in assay [6] it was 0.118 µM (active). For the same compound, the Potency in assay [8] is 0.105 µM (active).
Turning to `O=C(O)c1nc(=O)[nH]c(=O)[nH]1`, the Potency result in assay [1], in [2], in [9], in assay [4], in [5] and in assay [8] was “inactive” throughout. For the same compound, in assay [3], the Potency was 11.5 µM (active).
For `CN1CCC(COc2cnc(-c3cccc(Cn4nc(-c5cccc(C#N)c5)ccc4=O)c3)nc2)CC1`, the Potency was 0.0743 µM (active) in [1]; 18.7 µM (active) in assay [2]; 18.7 µM (active) in assay [7]; 0.059 µM (active) in assay [5]; 0.0469 µM (active) in assay [6]; 16.6 µM (active) in [8]. Further, in assay [3], the Potency entry is “inactive”.
As to `COc1ccc2cc1Oc1ccc(cc1)C[C@H]1c3cc(c(OC)cc3CCN1C)Oc1c(OC)c(OC)cc3c1[C@H](C2)N(C)CC3`, the Potency is 18.7 µM (active) in assay [1]; 13.2 µM (active) in assay [2]; 14.8 µM (active) in assay [3]; 5.9 µM (active) in assay [9]; 14.8 µM (active) in [4]; 16.6 µM (active) in [5]. The Potency was 16.6 µM (active) in [6] and 18.7 µM (active) in assay [8].

The record behind these values is PubChem BioAssay (NCATS).
